A short description of test [1]: qHTS assay for small molecule agonists of the p53 signaling pathway (AID 651631; calls by dose curve; further: nearly all actives have a fitted effect of over 15% in size; further: potency means the concentration at half of the fitted maximal effect). Summed up: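 p53RE-bla HCT-116 cells; compounds 16 h, 37 °C; LiveBLAzer B/G FRET substrate 2 h RT; fluorescence intensity read-out, qHTS format.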
On the technique in general: qHTS replaces the single test concentration by a dilution series.

Test [2] in a line: qHTS assay for small molecule agonists of the p53 signaling pathway - cell viability (AID 651633; calls by dose curve; further: nearly all actives have a fitted effect of over 30% in size; further: potency means the concentration at half of the fitted maximal effect). In short, it runs like this:
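p53RE-bla cells were treated with compound for 16 hours at 37 C. Cytotoxicity was then measured as CellTiter-Glo luminescence after 30 min at room temperature.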

The nature of test [3]: qHTS assay for small molecules that induce genotoxicity in human embryonic kidney cells expressing luciferase-tagged ATAD5 - cell viability (AID 651634; calls by dose curve; further: nearly all actives have a fitted effect of over 25% in size; further: potency means the concentration at half of the fitted maximal effect). In short, it runs like this:
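Fluorescence from CellTiter-Fluor, reporting protease activity within live cells, served as the viability read-out. HEK293T cells carrying luciferase-tagged ATAD5 had been treated with compound for 15.5 hr at 37C.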

Test [4] can be described thus: qHTS assay for small molecule disruptors of the mitochondrial membrane potential - cell viability (AID 720634; calls by dose curve;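 further: human HepG2 liver cancer cells; series mostly up to about 83 µM; nearly all actives have a fitted effect of over 20% in size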). Summed up:
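Cells: HepG2, 2,000/well, attached overnight. Compound 1 hr, 37 C/5% CO2. +m-MPI dye, +CellTiter-Glo 30 min RT. Readout: luminescence (ATP).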

Test [5] in a line: qHTS assay to test for compound auto fluorescence at 590 nm (red) in HepG2 cells (AID 720674). Summed up:
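Fluorescence at 590 nm emission following 540 nm excitation was recorded from HepG2 wells one hour after compound transfer, with DMSO-only wells as vehicle and Rose Bengal sodium equivalency as the scale.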

A short description of test [6]: qHTS assay to test for compound auto fluorescence at 460 nm (blue) in HEK293 cells (AID 720678). Summed up:
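HEK293 cells (2,000 per well, medium with 10% dialyzed FBS) attached for 4-5 hr at 37C, then received compound and stood overnight at 37C, 5% CO2. Blue fluorescence was read at Ex/Em 405/460 nm and expressed relative to triamterene.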

The nature of test [7]: qHTS assay to test for compound auto fluorescence at 590 nm (red) in HEK293 cells (AID 720679). In short, it runs like this: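 HEK293 cells (2,000/well, medium with 10% dialyzed FBS) attached for 4-5 hr at 37C, received 23 nL compound and were incubated overnight at 37C, 5% CO2. Red fluorescence was then read at 540/590nm Ex/Em, referenced to Rose Bengal sodium.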
Test [8] in a line: qHTS assay for small molecule disruptors of the mitochondrial membrane potential (AID 720635). Summed up:
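HepG2 cells exposed to compound 1 hr at 37C, then Mito-MPS dye 30 min. Ratio read of aggregate (540/590 nm) versus monomer (490/535 nm) fluorescence.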

A short description of test [9]: qHTS assay to test for compound auto fluorescence at 535 nm (green) in HepG2 cells (AID 720675).
Test [10] in a line: qHTS assay for small molecules that induce genotoxicity in human embryonic kidney cells expressing luciferase-tagged ATAD5 (AID 651632). Further: nearly all actives have a fitted effect of over 15% in size. In short, it runs like this:
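ATAD5-luc HEK293T, 2,000 cells/well; cpd or DMSO pin-transferred; 16 hr, 37C/5% CO2; Amplite 30 min RT; luminescence.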

SMILES strings stand for the structures. “And” between values parts separate entries of the source, which are not always exact repeats. Identical values can stand only once. A number with no mark means an inactive call. Results filed as inconclusive are left out. The source made the active and inactive calls. Unless noted, the call rests on the fitted dose curve; in most records, active means well fitted curve in the direction sought with a large enough effect in the repeat runs; inconclusive means weak or mixed curves; inactive means no such curve, though single readings can be large; an effect the other way counts as inactive or inconclusive.

With `CC(=O)Nc1ccccc1O`, the Potency entry in test [1], in [2], in test [3], in [4] and in test [6] was “inactive” throughout. Besides, the call in [5] and in [7] was inactive.
Take `Cc1ccc2ccccc2c1[N+](=O)[O-]`: the Potency entry in test [1], in test [2], in test [4], in test [8] and in test [6] was “inactive” throughout. Also, the compound was called inactive in [5], in [9] and in test [7].
For `Nc1ccc(-c2ccc(F)cc2)cc1`, the Potency entry in test [1], in [2], in test [3], in test [4] and in [6] was “inactive” throughout. Besides, the compound was called inactive in test [5], in test [9] and in test [7].
Turning to `CCC(C)CCCC(C)(C)O` (configuration not stated), the Potency entry in test [1], in [2], in test [3] and in test [6] was “inactive” throughout. The outcome in test [5] and in [7] was inactive.
Take `O=C(O)c1ccccc1-n1cc(C(=O)O)c(=O)c2cc(Nc3c(F)cc(F)cc3Cl)c(Cl)cc21`: the Potency result in test [1], in [2], in [3], in [4], in test [8] and in test [6] was “inactive” each time. Further, the call in test [5], in test [9] and in [7] was inactive.
As for `NCCOCCOCCN`, the Potency entry in test [1], in test [2], in test [4] and in [6] was “inactive” in each case. Further, the compound was classed as inactive in test [5], in [9] and in [7].
As for `Nc1cccc2c(=O)[nH][nH]c(=O)c12`, the Potency result in test [1], in [2], in test [3], in test [4], in test [8] and in [6] was “inactive” each time. Besides, the outcome in test [5] and in test [7] was inactive.
`C=C(C)C(=O)OCCCCCCCCCCOC(=O)C(=C)C`: the Potency entry in test [1], in test [2], in test [4] and in test [6] was “inactive” each time. The compound was called inactive in [5] and in [7].
Consider `C1CCN(CN2CCCCC2)CC1`, for which the Potency result in [1], in [2], in test [3], in test [4], in test [8] and in test [6] was “inactive” throughout. For the same compound, the compound was called inactive in [5], in test [9] and in test [7].
With `O=C(O)c1cc(C(=O)O)c(C(=O)O)cc1C(=O)O`, the Potency entry in [1], in test [2] and in test [6] was “inactive” throughout. Besides, the compound was called inactive in test [5], in [9] and in [7].
Take `CCCC(=O)OCCC(C)C`: the Potency result in test [1], in test [2], in test [3], in test [4], in test [8] and in test [6] was “inactive” in each case. In addition, the outcome in test [5], in test [9] and in [7] was inactive.
Turning to `CCOc1cc(OCC)c(C(C)=O)cc1OCC`, the Potency result in test [1], in test [2], in [4] and in [6] was “inactive” throughout. Also, the compound was called inactive in [5], in [9] and in test [7].
On to `C=C[Si](OCC)(OCC)OCC`, for which the Potency result in [1], in [2], in test [3], in test [4] and in test [6] was “inactive” in each case. The call in test [5], in test [9] and in [7] was inactive.
Take `CC(CCl)OC(C)CCl` (configuration not stated): the Potency result in test [1], in [10], in test [3], in [4] and in [8] was “inactive” throughout. Also, the compound was called inactive in test [5] and in test [7].
For `C=CCCC`, the Potency entry in [1], in [2], in test [3], in [4], in test [8] and in test [6] was “inactive” in each case. The outcome in test [5], in test [9] and in [7] was inactive.
Turning to `Sc1nc(S)nc(S)n1`, the Potency result in test [1], in test [2], in test [3], in test [4] and in test [6] was “inactive” in each case. The result in test [5], in test [9] and in test [7] was inactive.
Take `C=C[Si]1(C)O[Si](C)(C=C)O[Si](C)(C=C)O[Si](C)(C=C)O1` (configuration not stated): the Potency entry in [1] and in [2] was “inactive” each time. Moreover, the call in [5] and in test [7] was inactive.
As to `S=c1[nH][nH]c(=S)s1`, the Potency result in test [1], in test [2], in test [3], in test [4] and in test [6] was “inactive” throughout. Moreover, the call in [5] and in test [7] was inactive.
As for `O=C(O)CCc1nc2ccccc2[nH]1`, the Potency result in test [1], in test [2], in test [3], in test [8] and in [6] was “inactive” in each case. Also, the compound was classed as inactive in [5], in test [9] and in test [7].
In the case of `CCCCCCCCOCCCN`, the Potency entry in [1], in test [10], in test [4] and in test [6] was “inactive” throughout. The result in [5] and in [7] was inactive.
For `CCCOC(C)=O`, the Potency result in test [1], in [10], in test [3], in test [4] and in test [6] was “inactive” in each case. In addition, the call in test [5], in test [9] and in [7] was inactive.
Regarding `CCCC1CCCC(=O)O1` (configuration not stated), the Potency result in test [1], in test [2], in test [3], in test [4], in test [8] and in [6] was “inactive” in each case. Further, the call in test [5], in test [9] and in test [7] was inactive.
For the compound `CCOC(OCC)OCC`, the Potency result in test [1], in [2], in test [3], in [4], in [8] and in test [6] was “inactive” in each case. Further, the outcome in [5], in test [9] and in test [7] was inactive.
As for `O=C(OCCCCCOC(=O)c1ccccc1)c1ccccc1`, the Potency result in test [1], in test [2], in test [3], in [4] and in test [6] was “inactive” each time. For the same compound, the call in test [5], in test [9] and in test [7] was inactive.
For the compound `CCCCCO`, the Potency entry in test [1], in test [10], in test [2] and in test [6] was “inactive” each time. Also, the compound was classed as inactive in test [5] and in test [7].
As to `CC(C)C[C@H](NC(=O)[C@H](Cc1ccccc1)NC(=O)c1cnccn1)B(O)O`, the Potency is 15 nM (active) and 9.4 nM (active) in [1]; 376 nM (active) and 211 nM (active) in test [2]; 376 nM (active) and 94.4 nM (active) in test [3]. The Potency entry in [4], in test [8] and in [6] was “inactive” throughout. In addition, the result in test [5], in test [9] and in test [7] was inactive.
Turning to `C[C@]12CCC(=O)C=C1[C@@H]1C[C@@H]1[C@H]1[C@@H]3[C@@H]4C[C@@H]4[C@@]4(CCC(=O)O4)[C@@]3(C)CC[C@@H]12`, the Potency entry in [1], in test [10] and in test [6] was “inactive” in each case. For the same compound, the call in test [5], in [9] and in [7] was inactive.

Source of the values: PubChem BioAssay (Tox21).
